Inconclusive results are not listed. A call without a number means that no potency is given here. The source made the active and inactive calls. The call rests on the fitted dose curve; in most records, active means well fitted cell-killing curve with a large enough effect in the repeat runs; inconclusive means weak or mixed curves, or effect the other way; inactive means no such curve, though single readings can be large or run the other way.
Assay: qHTS assay for identifying genotoxic compounds that show differential cytotoxicity against isogenic chicken DT40 cell lines with known DNA damage response pathways - wild type cell line (AID 743012); further: nearly all actives have a fitted effect of over 60% in size
Settings: DT40 wild type chicken cells viability, CellTiter-Glo, 40 h; series mostly up to 68.4 µM
Procedure, shortened: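 300 wt DT40 cells/well; cpd (DMSO) pintool-transferred after ~0.5 h at 37 C/5% CO2; 40 h incubation; CellTiter-Glo added, 30 min RT; luminescence read.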

Question: With `O=C1CCCCCCCCCCC(=O)OCCO1` as the compound, how does the Potency read?
Answer: inactive

Question: Which Potency does the source give for `COc1cc(Cl)ccc1Cl` here?
Answer: inactive

Question: With `CCNCCO` as the compound, how does the Potency read?
Answer: inactive

Question: Which Potency does the source give for `CCc1nnc(NS(=O)(=O)c2ccc(N)cc2)s1` here?
Answer: inactive

Question: Which Potency does the source give for `FC(F)(F)c1ccccc1` here?
Answer: inactive

Question: For `CC(C)OC(C)C`, which Potency is on record?
Answer: inactive

Question: Which Potency does the source give for `ClC(Cl)Cl` here?
Answer: inactive

Question: With `CCCN(CCC)C(=O)C(CCC(=O)O)NC(=O)c1ccccc1` (stereo unspecified) as the compound, how does the Potency read?
Answer: inactive

Question: For `CC1(C)O[C@@H]2C[C@H]3[C@@H]4CCC5=CC(=O)CC[C@]5(C)[C@@]4(F)[C@@H](O)C[C@]3(C)[C@]2(C(=O)CCl)O1`, which Potency is on record?
Answer: inactive

Question: With `O=C(O[C@@H](C(=O)O)[C@@H](OC(=O)c1ccccc1)C(=O)O)c1ccccc1` as the compound, how does the Potency read?
Answer: inactive

Assay: qHTS assay for identifying genotoxic compounds that show differential cytotoxicity against isogenic chicken DT40 cell lines with known DNA damage response pathways - Rev3 mutant cell line (AID 743014); further: nearly all actives have a fitted effect of over 55% in size
Settings: chicken DT40 Rev3-/- viability, CellTiter-Glo, 40 h; series mostly up to 68.4 µM

Question: With `C[C@@H]1CN(c2c(F)c(N)c3c(=O)c(C(=O)O)cn(C4CC4)c3c2F)C[C@H](C)N1` as the compound, how does the Potency read?
Answer: inactive

Question: Which Potency does the source give for `CC1(C)C(=O)N(Cl)C(=O)N1Br` here?
Answer: inactive

Question: With `CCCCCCC` as the compound, how does the Potency read?
Answer: inactive

Question: For `CCC/C=C/CO`, which Potency is on record?
Answer: inactive

Question: Which Potency does the source give for `CCOC(=O)c1ccccc1O` here?
Answer: inactive

Question: For `Cc1ccc([N+](=O)[O-])cc1Cl`, which Potency is on record?
Answer: inactive

Question: For `OCCN1CCN(CCO)CC1`, which Potency is on record?
Answer: inactive

Question: With `COc1ccccc1OCC(O)COC(N)=O` (stereo unspecified) as the compound, how does the Potency read?
Answer: inactive

Question: With `C=O` as the compound, how does the Potency read?
Answer: inactive

Question: For `CC/C=C\CCOC(=O)CCCCC`, which Potency is on record?
Answer: inactive

Question: Which Potency does the source give for `CCOc1ccc(NC(N)=O)cc1` here?
Answer: inactive

Question: For `Clc1cccc(-c2cc(Cl)cc(Cl)c2)c1`, which Potency is on record?
Answer: inactive

Question: For `CC1=CC(=O)CC(C)(C)C1=O`, which Potency is on record?
Answer: inactive

Question: With `CN(CC1(C)CCCO1)S(=O)(=O)c1ccc(Cl)c(S(N)(=O)=O)c1` (stereo unspecified) as the compound, how does the Potency read?
Answer: inactive

Question: For `C=CCCCCCCCCO`, which Potency is on record?
Answer: inactive

Question: Which Potency does the source give for `CC1=NN(c2cc(Cl)c(S(=O)(=O)O)cc2Cl)C(=O)C1N=Nc1ccc(S(=O)(=O)O)cc1` (stereo unspecified) here?
Answer: inactive

Source: PubChem BioAssay (Tox21)
